Results as given in PubChem BioAssay AID588763 (NMMLSC, 2011).
Results with a measured potency or affinity are listed apart. Activity calls are given as the source filed them. No rule for the calls is given here.

biological target: Beta-2 adrenergic receptor (Homo sapiens) (UniProt P07550); test: beta2AR agonists driving receptor internalization, dose response, cell-based, FAP fluorogen, flow cytometry, cherry pick 1 (AID 588763); settings: AM2.2-beta2AR cells, 90 min; series mostly up to 33 µM
Sequence (P07550 whole entry, looked up): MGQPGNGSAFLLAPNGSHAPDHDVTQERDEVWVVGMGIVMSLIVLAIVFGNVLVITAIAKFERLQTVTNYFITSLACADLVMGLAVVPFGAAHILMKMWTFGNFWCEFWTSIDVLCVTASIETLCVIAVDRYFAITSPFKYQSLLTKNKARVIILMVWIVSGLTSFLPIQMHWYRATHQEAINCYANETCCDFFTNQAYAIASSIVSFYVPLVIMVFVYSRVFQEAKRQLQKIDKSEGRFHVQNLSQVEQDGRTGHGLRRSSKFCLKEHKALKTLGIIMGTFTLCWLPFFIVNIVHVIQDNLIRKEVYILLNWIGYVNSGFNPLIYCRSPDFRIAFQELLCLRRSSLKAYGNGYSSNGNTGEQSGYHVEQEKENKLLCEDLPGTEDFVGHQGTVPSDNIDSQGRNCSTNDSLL

outcome, inactive:
O=C(c1cc(COc2ccc(F)cc2Cl)on1)N1CC2C[C@@H]3CC1C[C@H](C2)C3
COc1ccc(CCNCC(O)c2ccccc2)cc1 (stereo not drawn)
CC1CCCN(C(C(=O)Nc2ccc3c(c2)OCO3)c2ccccc2)C1 (stereo not drawn)
CC(NC(=O)c1cc(COc2ccc3ncccc3c2)on1)c1ccc(F)cc1 (stereo not drawn)
O=C1CN(S(=O)(=O)c2cccc(Cl)c2Cl)c2ccccc2N1
O=C(Nc1ccccc1C(=O)O)c1cccc(N2C(=O)c3ccccc3C2=O)c1
CCOc1cc(-c2nc3ccccn3c2NCC2CCCO2)ccc1O (stereo not drawn)
CCOC(=O)C1CCN(C(=O)COC(=O)c2ccccc2C(=O)c2ccc(Cl)cc2)CC1
CN(C)S(=O)(=O)c1cccc(NC(=O)c2ccc(N3CCOCC3)c([N+](=O)[O-])c2)c1
CCN(CC)CCNc1ncnc2c1sc1nc(N3CCCC3)c3c(c12)CC(C)(C)OC3
O=C(Nc1ccc(-c2cccc(F)c2)cc1)C1CCCN(Cc2ccccn2)C1 (stereo not drawn)
NC(=O)CC(NC(=O)c1ccccc1)c1ccc(N2CCN(c3ccccn3)CC2)c([N+](=O)[O-])c1 (stereo not drawn)
CCOc1ccc(NC(=O)COc2ccc(S(=O)(=O)N3CCOCC3)cc2)cc1
COc1ccccc1-c1cc(C(F)(F)F)nc(S(=O)(=O)CCCC(=O)N2CCCCC2C)n1 (stereo not drawn)
O=C(CSc1ccc(Cl)cc1)Nc1ccccc1N1CCN(C(=O)c2ccccc2)CC1
COC(=O)c1ccc(CN2CCC(Oc3ccc(C(=O)N4CCCCC4)cc3)CC2)cc1
COc1ccc(OC)c(S(=O)(=O)N(C)CC(=O)N2CCN(c3ccccc3)CC2)c1
COC(=O)c1ccc(CNC(=O)c2cc(COc3cncc(Cl)c3)on2)cc1
COc1ccccc1N1CCN(C(=O)CN(C)S(=O)(=O)c2ccc(C)cc2)CC1
CCc1ccc(CN(C)C(=O)c2cc(COc3cncc(Cl)c3)on2)cc1
CCOc1ccc(NC(=O)COc2ccc(S(=O)(=O)N3CCCC3)cc2)cc1
CC1CCCN(C(=O)C(C)Sc2nc(-c3ccccc3)cc(C(F)(F)F)n2)C1 (stereo not drawn)
O=C(c1ccc(OC2CCN(Cc3cccc(OCCO)c3)CC2)cc1)N1CCCC1
O=C(Nc1cccc(-c2nc3cccnc3s2)c1)C1c2ccccc2Oc2ccccc21
COc1cc(CNCCc2ccc(S(N)(=O)=O)cc2)ccc1OCc1ccc(Cl)cc1
COc1ccc(S(=O)(=O)N(C)CC(=O)N2CCN(c3ccccc3)CC2)cc1
CCOC(=O)c1ccc(N=c2sc(C(=O)OC)cc(=O)n2-c2ccc(C(=O)OCC)cc2)cc1
CCOC(=O)c1ccc(NC(=O)Cn2nnc(-c3ccccc3C)n2)cc1
Cc1cc(S(=O)(=O)N2CCCCC2)ccc1OCC(=O)Nc1ccccc1
O=C(c1ccc(-c2nnc(Nc3ccccc3)c3ccccc23)cc1)N1C[C@H]2C[C@H](C1)c1cccc(=O)n1C2
COc1ccc(-c2nc(NC(=O)c3cc(C(C)(C)C)nn3C)sc2C)cc1
CC1=NN(C(N)=S)C(=O)C1N=Nc1ccc(F)cc1 (stereo not drawn)
Cc1ccc(OCC(O)Cn2c(=N)n(Cc3ccccc3)c3ccccc32)cc1 (stereo not drawn)
